Screens as filed in PubChem BioAssay.
TMEM16A act – activates or potentiates the mouse TMEM16A chloride channel; HEK293 TMEM16A/YFP-H148Q/I152L, iodide quench fluorescence; hits give low values; B-score at 10 µM; hit rate 0.3% among 340,000;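 active means fluorescence-ratio B-score plate-corrected deviation score at least 3 library SD below zero, with starting fluorescence score within 5 deviations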;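 further: channel opened by trigger with iodide after compound preincubation; score built on the fluorescence ratio of max minus min over baseline; more negative score means more quench and so TMEM16A activation or potentiation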
HTR2A ag – agonists of mouse serotonin 5-HT2A receptor (HTR2A); P35363; CHO-K1 mHTR2A beta-arrestin complementation, luminescence; percent of 30 µM serotonin response; activation, % at 7.6 µM; hit rate 0.66% among 360,000;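 active means activation above a run cutoff, the mean activation of all tested compounds plus 3 SD, cut at about 14% in these data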;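 further: 0% = plate median of compound wells and 100% = 30 µM serotonin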
ANO1 block – inhibitors of mouse TMEM16A calcium-activated chloride channel | HEK293 TMEM16A/YFP iodide influx fluorescence, ionomycin | hit rate 1.2% among 310,000 | Q8BHY3 | AID 588511 | normalized B-score (activity score, 25-100; higher = stronger inhibition) at 10 µM;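 active means ratio plate-corrected score three or more library SD toward inhibition, starting fluorescence score within five deviations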;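 further: score derived from kinetic fluorescence span divided by baseline fluorescence per well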
TLR4 MyD88 comp – inhibitors of human TLR4-MyD88 binding; hit rate 0.18% among 200,000; AID 861; HeLa CL3-4 TLR4/MyD88 BLA complementation, FRET ratio; inhibition, % at 8.4 µM; O00206+Q99836; in the data active means inhibition above about 25%;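 further: 0% = vehicle and 100% = reference inhibitor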
Target sequence (O00206 whole entry, looked up): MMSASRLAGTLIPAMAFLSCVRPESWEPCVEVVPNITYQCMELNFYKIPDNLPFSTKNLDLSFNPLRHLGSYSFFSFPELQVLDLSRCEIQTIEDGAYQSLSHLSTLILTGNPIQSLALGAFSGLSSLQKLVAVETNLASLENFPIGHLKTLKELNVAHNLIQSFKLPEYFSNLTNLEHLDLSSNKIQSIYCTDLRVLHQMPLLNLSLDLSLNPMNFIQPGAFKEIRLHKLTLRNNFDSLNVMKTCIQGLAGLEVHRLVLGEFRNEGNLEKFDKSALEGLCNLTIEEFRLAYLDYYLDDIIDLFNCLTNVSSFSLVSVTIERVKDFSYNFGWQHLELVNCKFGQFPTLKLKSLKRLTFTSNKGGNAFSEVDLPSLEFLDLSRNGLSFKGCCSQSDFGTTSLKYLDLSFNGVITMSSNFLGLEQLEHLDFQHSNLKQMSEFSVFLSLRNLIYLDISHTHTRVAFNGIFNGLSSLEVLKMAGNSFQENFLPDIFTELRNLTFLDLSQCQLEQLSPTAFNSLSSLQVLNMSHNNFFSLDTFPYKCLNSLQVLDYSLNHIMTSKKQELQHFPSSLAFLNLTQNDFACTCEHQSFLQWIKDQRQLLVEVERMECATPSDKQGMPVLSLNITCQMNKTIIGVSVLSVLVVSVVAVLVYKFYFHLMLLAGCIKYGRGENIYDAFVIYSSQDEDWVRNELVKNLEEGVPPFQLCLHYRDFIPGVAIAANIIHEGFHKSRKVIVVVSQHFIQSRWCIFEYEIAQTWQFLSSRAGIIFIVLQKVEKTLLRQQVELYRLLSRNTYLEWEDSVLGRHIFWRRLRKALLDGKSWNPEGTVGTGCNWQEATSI
Target sequence (Q99836 whole entry, looked up): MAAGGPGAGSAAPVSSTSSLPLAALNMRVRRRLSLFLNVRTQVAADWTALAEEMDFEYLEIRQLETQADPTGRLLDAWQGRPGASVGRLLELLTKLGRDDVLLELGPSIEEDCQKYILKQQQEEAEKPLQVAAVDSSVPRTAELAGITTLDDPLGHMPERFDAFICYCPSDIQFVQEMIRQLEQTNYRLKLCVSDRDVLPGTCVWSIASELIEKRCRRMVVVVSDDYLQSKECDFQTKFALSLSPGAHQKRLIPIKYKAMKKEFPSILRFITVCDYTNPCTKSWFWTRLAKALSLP
TLR9-MyD88 inh – inhibitors of human TLR9-MyD88 binding; Q9NR96+Q99836; CHO BLA complementation TLR9-MyD88, CCF4 FRET ratio; inhibition, % at 4.98 µM; hit rate 0.21% among 340,000; AID 504734;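 active means inhibition above the mean over all tested compounds plus 3 SD, cut at about 21% in these data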;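 further: 0% = DMSO only wells and 100% = clavulanate BLA inhibitor control wells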
NOD2-RIPK2 inh – NOD2-RIPK2 protein interaction inhibition. O43353. CHO BLA complementation NOD2-RIPK2, CCF4 ratio. inhibition, % at 4.98 µM. hit rate 0.38% among 360,000. AID 624267; in the data active means inhibition above about 21%;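 further: 0% = vehicle only and 100% = reference blocker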
TLR9-MyD88 conf – confirmation of human TLR9-MyD88 binding inhibitors; shares compounds with TLR9-MyD88 inh; CHO TLR9/MyD88 BLA complementation, CCF4 FRET ratio; inhibition, % at 4.98 µM; hit rate 51% among 680; AID 540250;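 active means mean inhibition across three repeats above about 21% taken from the earlier screen, limit read from the data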;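 further: blue over green emission ratio reports constitutive TLR9 MyD88 association via BLA complementation; 0% = DMSO vehicle wells and 100% = clavulanate BLA inhibitor wells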
BLA counter-1 – counter-screen for TLR9-MyD88 inhibitors: non-selective beta-lactamase inhibitors; inhibition, % at 4.98 µM; shares compounds with TLR9-MyD88 inh; hit rate 7% among 680; AID 540251; CHO-BLA cells, CCF4 FRET ratio, BLA reporter;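 active means mean inhibition above a 50% cutoff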;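 further: counterscreen of TLR9-MyD88 hits on CMV-driven BLA in CHO-K1 cells; 0% = DMSO alone and 100% = clavulanate blocking BLA; higher means less blue over green ratio so more BLA blockade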
TLR9 CHO cytotox – counter-screen for TLR9-MyD88 inhibitors: cytotoxicity in CHO cells; luminescence; inhibition, % at 4.98 µM; shares compounds with TLR9-MyD88 inh; hit rate 39% among 680; AID 588336; in the data active means inhibition above about 11%
NOD2 RIPK2 conf – NOD2-RIPK2 interaction inhibition confirmed | shares compounds with NOD2-RIPK2 inh | CHO cells, NOD2-RIPK2 BLA complementation, CCF4 FRET | inhibition, % at 4.98 µM | hit rate 70% among 1,200 | AID 624370;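 active means mean inhibition across replicates above a set limit taken from the earlier primary screen, cut at about 21% in these data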;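 further: 0% = DMSO-only wells and the high end = clavulanate BLA-blocked wells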
BLA counter-2 – counter-screen for NOD2-RIPK2 interaction inhibitors: BLA reporter; shares compounds with NOD2-RIPK2 inh; CHO BLA reporter, CCF4 FRET ratio, counterscreen; inhibition, % at 4.98 µM; hit rate 57% among 1,200;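 active means mean inhibition above the low-control mean inhibition plus three low-control SD, cut at about 11% in these data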;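 further: 0% = DMSO only wells and 100% = clavulanate high control wells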
Numbers without * were called inactive; i = inactive; . = no result given. Compounds with a hit are over-represented: about 2.4% of the library has one in this group of screens.

SMILES	TMEM16A act	HTR2A ag	ANO1 block	TLR4 MyD88 comp	TLR9-MyD88 inh	NOD2-RIPK2 inh	TLR9-MyD88 conf	BLA counter-1	TLR9 CHO cytotox	NOD2 RIPK2 conf	BLA counter-2
Cc1ccc(NC(=O)NC2CCCN2S(=O)(=O)c2ccc(Cl)cc2)cc1 (configuration not stated)	i	11	i	1	-6	2	.	.	.	.	.
C=C[C@]1(C)C[C@@H](OC(=O)CSCCN(CC)CC)[C@]2(C)C(C)CC[C@]3(CCC(=O)[C@H]32)[C@@H](C)[C@@H]1O (some centres not stated)	i	-1	i	.	1	-17	.	.	.	.	.
O=S(=O)(Nc1ccc2c3c(cccc13)CC2)c1ccccc1	.	0	.	.	-10	-7	.	.	.	.	.
Cc1cc(=O)oc2c(CN3CCN(C)CC3)c(O)c(Cl)cc12	i	-2	i	7	-3	-15	.	.	.	.	.
O=[N+]([O-])c1c(Nc2cccc(O)c2)cc(Cl)c2nonc12	-11*	-7	25*	.	46*	98*	61*	3	98*	108*	29*
CC(Cc1ccccc1)=NNS(=O)(=O)c1ccc([N+](=O)[O-])cc1	i	-2	.	.	-6	-12	.	.	.	.	.
O=S(=O)(/C=C/C=C/S(=O)(=O)c1ccccc1)c1ccccc1	i	4	.	.	26*	87*	27*	21	98*	77*	38*
Cc1cn([C@H]2C[C@H](O)[C@@H](CNC=O)O2)c(=O)[nH]c1=O	.	-1	.	.	11	0	.	.	.	.	.
O=C(c1ccccc1)c1cc(Cl)ccc1N1C(=O)C=CC1=O	i	-6	.	8	33*	59*	38*	8	96*	89*	23*
O=[N+]([O-])c1ccc(C2=NN(c3ccccc3)C(c3ccco3)C2)cc1 (configuration not stated)	i	-2	.	.	59*	41*	40*	41	5	73*	69*
CCOC(=O)C=C(OC(=O)c1ccc(OC)cc1)c1ccccc1	i	-2	.	.	-4	-6	.	.	.	.	.
O=C(c1nnsc1S(=O)c1ccc(Cl)cc1)N1CCOCC1 (configuration not stated)	i	-4	.	6	28*	52*	31*	1	101*	68*	21*
COc1ccc(N/C=C2\C(=O)CCc3c2oc2cc(Cl)c(O)c(Cl)c32)cc1	i	-8	i	.	-3	-1	.	.	.	.	.
CCOC(=O)c1nc(S(C)(=O)=O)ncc1Cl	i	-2	i	14	34*	22*	37*	27	43*	56*	25*
Cc1ccc(C(=O)Sc2cccccc2=O)cc1	i	-13	i	.	30*	35*	21*	11	99*	48*	16*
C=C1CC(COc2ccc3c(C)c(Cl)c(=O)oc3c2)(c2ccccc2)OC1=O (configuration not stated)	i	-6	.	.	24*	60*	23*	8	98*	74*	28*
COc1cc2c3c(c1)C(C)=CC(C)(C)N3C(=O)C2=O	i	1	i	1	0	12	.	.	.	.	.
CCOC(=O)c1c(C)nc2sc(C(=O)Nc3ccc(C(C)=O)cc3)c(N)c2c1-c1ccc(OC)cc1	i	4	i	23	22*	25*	18	24	16*	49*	54*
